“And” between values parts separate entries of the source, which are not always exact repeats. Identical values can stand only once. Inconclusive results are not listed. The source made the active and inactive calls. Unless noted, no stated cut-off is given here; in the data, active means inhibition above about 80%; inactive means the rest.
Columns and labels:
[1] = viability loss in pontine glioma line – cell-based, SU-DIPG-XXV, MIPE5.0, CellTiter-Glo, qHTS, dose response (AID 1347065; cut-off not given, nearly all actives have AC50 up to about 26 µM;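 further: cells exposed to compound for 48 hours before ATP readout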); details: CellTiter-Glo ATP luminescence
[2] = SU-DIPG-VI glioma cell viability, MIPE4.0 library, CellTiter-Glo luminescence, qHTS (AID 1347066; cut-off not given, nearly all actives have AC50 up to about 30 µM;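 further: cells exposed to compound for 48 hours before readout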); details: CellTiter-Glo ATP luminescence
[3] = JHH-DIPG-1 glioma cell viability, MIPE5.0 library, CellTiter-Glo luminescence, qHTS (AID 1347067; cut-off not given, nearly all actives have AC50 up to about 26 µM;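 further: cells exposed to compound for 48 hours before readout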); details: JHH-DIPG-1 glioma viability, CellTiter-Glo ATP luminescence
[4] = SU-DIPG-XXV glioma cell viability, MIPE5.0 library, qHTS (AID 1347068; cut-off not given, nearly all actives have IC50 up to about 30 µM)
[5] = phospholipid biosynthesis inhibitors in animal cells, primary screen, cell-based, LOPAC library, screen 4 (AID 1347384; call rule not given here); details: phospholipid biosynthesis inhibition screen, at 10 µM
[6] = survival rescue of mitochondrial mutant cells in low glucose, primary screen, MELAS cybrids, Rieske KO mouse fibroblasts, CellTiter-Glo (AID 1508586;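 active means mean z-score across replicates of 1.96 or higher in either the MELAS or the Rieske mutant cell line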;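 further: z relative to plate mean and SD of compound and empty wells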)
[7] = target: NAD(+) hydrolase SARM1 (Homo sapiens) (UniProt Q6SZW1); test: SARM1 TIR NADase inhibitors, cell lysate, NAD-Glo luminescence (AID 1508614;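 active means compound whose remaining NAD level is above about 45 nM, limit read from the data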); details: SAM-TIR HEK293T lysate NADase, at 1 µM, stronger effect = higher value
Sequence of NAD(+) hydrolase SARM1 (Homo sapiens) (Q6SZW1 whole entry, looked up): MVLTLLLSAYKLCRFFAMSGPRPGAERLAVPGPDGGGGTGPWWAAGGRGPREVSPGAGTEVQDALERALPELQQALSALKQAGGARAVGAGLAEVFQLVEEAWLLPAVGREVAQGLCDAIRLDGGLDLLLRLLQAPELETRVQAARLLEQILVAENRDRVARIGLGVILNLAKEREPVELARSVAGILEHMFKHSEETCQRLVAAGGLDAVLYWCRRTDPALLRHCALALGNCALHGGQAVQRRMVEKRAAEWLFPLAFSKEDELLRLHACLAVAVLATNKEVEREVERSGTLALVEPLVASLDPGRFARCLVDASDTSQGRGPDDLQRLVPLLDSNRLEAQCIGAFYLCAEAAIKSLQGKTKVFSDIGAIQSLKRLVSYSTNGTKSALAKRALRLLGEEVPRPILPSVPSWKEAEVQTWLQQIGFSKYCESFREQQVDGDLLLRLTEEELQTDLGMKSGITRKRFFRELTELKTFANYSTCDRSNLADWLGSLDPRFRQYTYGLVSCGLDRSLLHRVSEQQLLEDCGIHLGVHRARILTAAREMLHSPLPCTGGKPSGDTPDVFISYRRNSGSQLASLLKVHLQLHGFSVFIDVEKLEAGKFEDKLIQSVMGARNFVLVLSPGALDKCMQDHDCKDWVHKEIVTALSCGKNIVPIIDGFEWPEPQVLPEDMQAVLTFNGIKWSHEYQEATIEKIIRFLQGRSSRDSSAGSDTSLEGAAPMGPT

[8] = viability rescue of complex I mutant cybrids, primary screen, cell-based, galactose medium, ATP luminescence (AID 1645843;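 active means z-score of at least 1.8 in each of two replicates, scored against plate mean and spread of sample wells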;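 further: positive z means more ATP and so rescue of galactose-driven cybrid death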); details: complex I mutant cybrid cells, 72 h, stronger effect = higher value
[9] = target: Mitogen-activated protein kinase 7 (Homo sapiens) (UniProt Q13164); test: ERK5 transactivation activators in reporter cells, primary screen, cell-based, HTS (AID 1508626;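 active means luciferase signal above three times the same-plate solvent-only control wells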;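 further: luciferase driven by Gal4-ERK5 fusion binding five Gal4 sites before minimal TATA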); details: HeLa Gal4-ERK5 transactivation, 18 h, at 5 µM, stronger effect = higher value
Sequence of Mitogen-activated protein kinase 7 (Homo sapiens) (Q13164 whole entry, looked up, the tested form may be a part): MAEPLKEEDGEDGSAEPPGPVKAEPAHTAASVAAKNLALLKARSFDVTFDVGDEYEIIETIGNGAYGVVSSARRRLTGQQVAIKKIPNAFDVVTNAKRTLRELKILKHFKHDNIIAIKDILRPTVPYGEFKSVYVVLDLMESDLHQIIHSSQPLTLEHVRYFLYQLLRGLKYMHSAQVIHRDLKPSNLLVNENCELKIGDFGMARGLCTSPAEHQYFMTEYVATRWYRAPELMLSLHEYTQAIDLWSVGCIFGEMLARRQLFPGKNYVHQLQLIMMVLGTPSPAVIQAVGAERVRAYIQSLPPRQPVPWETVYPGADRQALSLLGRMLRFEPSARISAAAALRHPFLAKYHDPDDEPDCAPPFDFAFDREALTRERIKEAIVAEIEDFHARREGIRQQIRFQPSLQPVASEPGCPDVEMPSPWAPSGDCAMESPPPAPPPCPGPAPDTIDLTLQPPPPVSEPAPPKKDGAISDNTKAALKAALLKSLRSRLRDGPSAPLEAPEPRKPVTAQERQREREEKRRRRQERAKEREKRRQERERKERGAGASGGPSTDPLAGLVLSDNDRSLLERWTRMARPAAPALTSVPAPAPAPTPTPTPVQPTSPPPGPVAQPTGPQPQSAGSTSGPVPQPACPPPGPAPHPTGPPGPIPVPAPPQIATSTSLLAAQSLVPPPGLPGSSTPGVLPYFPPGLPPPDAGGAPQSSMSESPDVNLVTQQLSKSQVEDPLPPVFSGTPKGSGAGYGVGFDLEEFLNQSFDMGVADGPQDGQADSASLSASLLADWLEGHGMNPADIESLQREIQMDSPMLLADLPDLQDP

[10] = LFS_MB_P medulloblastoma growth inhibition, cell-based, chromothripsis tumors, cisplatin or BGB combos (AID 1671449); details: LFS_MB_P medulloblastoma cells;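 further: cells exposed for 96 hours; 0% = vehicle DMSO and 100% = killing by high DMSO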
[11] = HDN33 neuroblastoma growth inhibition, cell-based, chromothripsis tumors, cisplatin or BGB combos (AID 1671450); details: HDN33 neuroblastoma cells, stronger effect = higher value;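 further: cells exposed to compound for four days; 0% = vehicle DMSO and 100% = cell killing by high DMSO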
[12] = ICB984 medulloblastoma cell growth inhibition, synergistic combos for chromothripsis tumors, cisplatin or BGB combos (AID 1671451; call rule not given here;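 further: cells exposed for 96 hours before readout; 0% = vehicle DMSO and 100% = killing by high DMSO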); details: ICB984 medulloblastoma cells, drug combinations, stronger effect = higher value
[13] = LFS_MB_1R medulloblastoma cell growth inhibition, synergistic combos for chromothripsis tumors, cisplatin or BGB combos (AID 1671452); details: LFS_MB_1R medulloblastoma cells, stronger effect = higher value;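 further: cells exposed for 96 hours before readout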
[14] = HTB85 osteosarcoma cell growth inhibition, synergistic combos for chromothripsis tumors, BGB or cisplatin IC20 combos (AID 1671453); details: HTB85 osteosarcoma cells, drug combinations, stronger effect = higher value;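 further: cells exposed for 96 hours before readout; 0% = vehicle DMSO and 100% = high DMSO killing control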
[15] = CRL2098 osteosarcoma cell growth inhibition, synergistic combos for chromothripsis tumors, BGB or cisplatin IC20 combos (AID 1671454); details: CRL2098 osteosarcoma cells, drug combinations, stronger effect = higher value;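 further: cells exposed for 96 h before readout; 0% = vehicle DMSO and 100% = killing by high DMSO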
[16] = HD-MB03 medulloblastoma cell growth inhibition, synergistic combos for chromothripsis tumors, BGB or cisplatin IC20 combos (AID 1671455; in the data active means inhibition above about 83%;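 further: 0% = vehicle DMSO and 100% = high DMSO as cytotoxic control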); details: HD-MB03 medulloblastoma cells, stronger effect = higher value
[17] = MELAS cybrid survival, CellTiter-Glo 48 h, stronger effect = higher value
[18] = Rieske KO mouse fibroblast survival, CellTiter-Glo 72 h
[19] = measured here: combination with BGB IC40, at 0.05 µM

CCN1CCCC1CNC(=O)c1cc(S(=O)(=O)CC)c(N)cc1OC (stereo not given)
outcome [1]: inactive
outcome [2]: inactive
outcome [3]: inactive
outcome [4]: inactive
outcome [5]: inactive
z-score [6, 17]: -0.415 (inactive) and 0.449 (inactive)
z-score [6, 18]: 0.177 and 0.21
remaining NAD [7]: 10 nM (inactive)
z-score [8]: 0.105 (inactive) and 0.58 (inactive) and -0.055 (inactive)

CCn1cc(C(=O)O)c(=O)c2cc(F)c(N3CCNC(C)C3)c(F)c21 (stereo not given)
outcome [1]: inactive
outcome [2]: inactive
outcome [3]: inactive
outcome [4]: inactive
outcome [5]: inactive
z-score [6, 17]: -0.544 (inactive) and -0.435 (inactive)
z-score [6, 18]: 0.167 and 0.141
remaining NAD [7]: 10 nM (inactive)
luciferase signal [9]: 36 AU (inactive)
z-score [8]: 0.475 (inactive) and -0.065 (inactive)
inhibition ([10]; at 0.5 µM, stronger effect = higher value): -15.3% (inactive) and -10.6% (inactive)
inhibition ([10]; measured here: combination with BGB IC20, at 0.005 µM): -5.89% and -31.7%
inhibition ([10]; measured here: combination with BGB IC40, at 0.005 µM): -27.7% and -17%
inhibition [10, 19]: -32.7% and -10.2%
inhibition ([10]; measured here: combination with cisplatin, at 0.5 µM, stronger effect = higher value): -27.9% and -16%
inhibition ([10]; measured here: combination with cisplatin, at 5 µM, stronger effect = higher value): -19.1% and -19.2%
inhibition ([11]; BGB combo, at 5 µM): -42.8% and -11.5%
inhibition ([11]; at 0.5 µM): -39.6% (inactive) and -19.9% (inactive)
inhibition ([11]; cisplatin combo, at 5 µM): -22.1% and -6.52%
inhibition ([11]; measured here: with BGB IC20 combination, at 0.5 µM): -33.5% and -33.9%
inhibition ([11]; measured here: with cisplatin IC20 combination, at 0.5 µM): -40.2% and -6.39%
inhibition ([11]; single agent, at 5 µM): -51.7% and -21.7%
inhibition ([12]; BGB IC20 combo, at 0.005 µM): -2.68% and 6.83%
inhibition ([12]; BGB IC40 combo, at 0.005 µM): -5.47% and -12.9%
inhibition ([12]; BGB IC40 combo, at 0.05 µM): -30.9% and -16.1%
inhibition ([12]; at 0.5 µM): -32.8% (inactive) and -22.8% (inactive)
inhibition ([12]; cisplatin combo, at 0.05 µM): -34.5% and -19.4%
inhibition ([12]; cisplatin combo, at 0.5 µM): -41.4% and -25.5%
inhibition ([12]; cisplatin combo, at 5 µM): -38.8% and -8.31%
inhibition ([12]; measured here: 5 uM single agent, at 5 µM): -28.6% and -13.7%
inhibition ([13]; at 0.5 µM): -35.3% (inactive) and -9.61% (inactive)
inhibition [13, 19]: -24.9% and -19.8%
inhibition ([13]; measured here: combination with cisplatin, at 0.5 µM): -39.3% and -32.8%
inhibition ([13]; measured here: combination with cisplatin, at 5 µM): -53.1% and -17.8%
inhibition ([14]; at 0.5 µM): -42.2% (inactive) and 22% (inactive)
inhibition ([14]; measured here: with BGB IC20, at 0.5 µM): -50.9% and 58.5%
inhibition ([14]; measured here: with BGB IC20, at 5 µM): -41.8% and 56%
inhibition ([14]; measured here: with cisplatin IC20, at 0.5 µM): -43.1% and 12.8%
inhibition ([14]; measured here: with cisplatin IC20, at 5 µM): -15.2% and -22.2%
inhibition ([14]; single agent, at 5 µM): -37.9% and -11.7%
inhibition ([15]; at 0.5 µM): -101% (inactive) and -12.1% (inactive)
inhibition ([15]; measured here: combination with BGB at IC20, at 0.5 µM): -94% and -48.1%
inhibition ([15]; measured here: combination with cisplatin at IC20, at 0.5 µM): -123% and -10.4%
inhibition ([16]; at 0.5 µM): -11.4% (inactive) and -9.63% (inactive)
inhibition ([16]; measured here: combo with BGB at IC20, at 0.5 µM): -10.9% and -2.68%
inhibition ([16]; measured here: combo with cisplatin at IC20, at 0.5 µM): -12.2% and -16.4%

Cc1cnc(NC(=O)C2=C(O)c3ccccc3S(=O)(=O)N2C)s1
outcome [1]: inactive
outcome [2]: inactive
outcome [3]: inactive
outcome [4]: inactive
outcome [5]: inactive
z-score [6, 17]: -0.282 (inactive) and 0.497 (inactive) and -0.212 (inactive)
z-score [6, 18]: 0.842 and 0.0996 and -0.732
remaining NAD [7]: 10 nM (inactive)
luciferase signal [9]: 52 AU (inactive)
z-score [8]: 1.35 (inactive) and 0.585 (inactive) and 0.515 (inactive)
